Rows were chosen to be rich in hits. Some 21% of all compounds tested hit in one or more screens of this group.
TDP1 cell CPT: DT40-hTDP1 cell growth loss with CPT. chicken DT40 Tdp1-/-;hTDP1 cells + 20 nM CPT, ATP luminescence, 48 h. Potency, µM (doses to about 46.2 µM), inactives show at the top dose activity change, negative = growth inhibition, actives largely listed as inhibitors. 12% of 420,000 active. AID 686979; note: potency is the fitted concentration of half-maximal effect; nearly all actives have a fitted effect of over 55% in size
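Chicken DT40 Tdp1-/- cells stably complemented with human TDP1 were seeded at 400 cells/well in medium containing 20 nM camptothecin, exposed to pin-transferred compounds, and grown at 37 °C for at least 48 hr. Viability was read as ATP luminescence.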
RORg inh: blocks mouse ROR gamma transcriptional activity; Potency, µM (series often up to 53.6 µM), inactives show top-dose activity change, negative = inhibition, most hits filed as inhibitors; AID 2551; 5.4% of 310,000 active; Drosophila S2 Gal4-RORgamma UAS-luciferase reporter, 20 h; note: potency is the fitted concentration of half-maximal effect; nearly all actives have a fitted effect of over 60% in size
Target sequence (P51450 whole entry, looked up, the tested form may be a part): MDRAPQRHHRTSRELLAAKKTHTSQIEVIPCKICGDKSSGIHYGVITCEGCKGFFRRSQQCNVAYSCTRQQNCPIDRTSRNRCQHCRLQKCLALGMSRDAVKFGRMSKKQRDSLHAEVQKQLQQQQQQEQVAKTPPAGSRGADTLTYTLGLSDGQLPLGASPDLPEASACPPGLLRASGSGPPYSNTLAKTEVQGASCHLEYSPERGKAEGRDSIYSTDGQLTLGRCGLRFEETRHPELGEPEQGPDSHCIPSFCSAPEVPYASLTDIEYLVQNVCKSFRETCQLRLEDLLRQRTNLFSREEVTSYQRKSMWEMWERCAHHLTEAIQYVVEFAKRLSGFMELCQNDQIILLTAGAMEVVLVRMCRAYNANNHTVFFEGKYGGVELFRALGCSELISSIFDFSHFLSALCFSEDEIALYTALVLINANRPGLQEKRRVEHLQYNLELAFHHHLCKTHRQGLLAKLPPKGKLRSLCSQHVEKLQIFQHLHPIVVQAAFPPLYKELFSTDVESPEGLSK
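Drosophila Schneider cells stably carrying a metallothionein-driven Gal4 DBD–ROR gamma fusion and a UAS-Photinus luciferase reporter were exposed to compound for 1 hr, then induced with copper sulfate (700 uM final) for 20 hr at ambient temperature before luminescence reading.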
Gal4-VP16 FLuc: counter-screen for ROR gamma inhibitors: Gal4-VP16 reporter. Drosophila S2 Gal4-VP16 UAS-luciferase, luminescence, 20 h. Potency, µM (doses to about 53.6 µM), for the others: at the top dose activity, negative = inhibition, usual class: inhibitors. 3.5% of 310,000 active. AID 2546;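 note: Gal4-VP16 expression switched on by copper sulfate through the metallothionein promoter; potency is the fitted concentration of half-maximal effect; nearly all actives have a fitted effect of over 50% in size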
ELG1 DNA repair: ELG1-dependent DNA repair inhibition; HEK293T ELG1-luciferase reporter, luminescence, 16 h; DNA damage induced by 5-fluorouridine; Potency, µM (doses to about 46.1 µM), without a hit: at the highest dose activity change, negative = inhibition, actives largely listed as inhibitors; 2.3% of 330,000 active; AID 504467; note: potency is the fitted concentration of half-maximal effect; nearly all actives have a fitted effect of over 55% in size
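Step one: seed 2,000 cells per well. Step two: pin-transfer compound or DMSO alongside 5-fluorouridine. Step three: incubate 16 hr, 37 °C, 5% CO2. Step four: add ONE-Glo, wait 30 min, read luminescence.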
TDP1 cell noCPT: qHTS for Inhibitors of human tyrosyl-DNA phosphodiesterase 1 (TDP1): qHTS in cells in absence of CPT; DT40 Tdp1-/- hTDP1 cells, no CPT, ATP luminescence, 48 h; Potency, µM (highest dose often 46.2 µM), inactives show top-dose activity change, negative = growth inhibition, hits mostly inhibitors; 15% of 420,000 active; note: potency is the fitted concentration of half-maximal effect; nearly all actives have a fitted effect of over 55% in size
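Growth kinetics read by CellTiter-Glo luminescence after ≥48 hr at 37 °C. Cells: DT40 Tdp1-/- stably carrying human TDP1, 400 per well, compound exposure in the absence of CPT (DMSO vehicle).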
IL1B secr inh: inhibitors of inflammasome signaling (IL-1 beta secretion); AID 743279; THP-1 LPS/ATP IL-1B secretion, AlphaLISA, 16 h; hits give low values; activity change, % at 57.5 µM; 4.7% of 360,000 active; in the data active = activity change below about -50%; inconclusive = mostly about -30% to -49%
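Secreted IL-1B measured by AlphaLISA bead assay after 16 h compound exposure of THP-1 cells; compounds (final up to 57.5 uM) added 1 h before LPS (250 ng/mL) and ATP (1.25 mM) stimulation; lower signal means less secretion.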
* marks the source's active call; other numbers are inactive results; ? = inconclusive; nt = not tested or not shown; [ ] = remark or other dose. Unless noted, calls come from the whole dose curve; as a rule, active = well fitted curve in the direction sought with a large enough effect; inconclusive = small, poorly fitted or top-dose-only effect, or another doubt; inactive = no such curve, though single readings can be large; an effect the other way counts as inactive or inconclusive. % is set by controls: 0 for no effect and ±100 for the full control effect.

SMILES | TDP1 cell CPT | RORg inh | Gal4-VP16 FLuc | ELG1 DNA repair | TDP1 cell noCPT | IL1B secr inh
CCCCn1nnnc1NCc1cccnc1 | 8.2µM* | -12%[0.365 µM] | nt | 1% | 13µM* | -3
CN(C(=O)COC(=O)/C=C/c1ccc(C(F)(F)F)cc1)c1c(N)n(Cc2ccccc2)c(=O)[nH]c1=O | 6.5µM* | nt | nt | 10% | 6.5µM* | -4
COc1cc(OC)c(NC(=O)c2c(C)oc3ncn(C)c(=O)c23)cc1Cl | 3% | nt | nt | nt | -3% | nt
COc1ccccc1N1CCN(c2ccnc3cc(Cl)ccc23)CC1 | 2.6µM* | 13% | 8% | ? | 4.6µM* | 40
CN(C)C(=O)CN1C(=O)NC2(CCCc3ccccc32)C1=O (stereo unspecified) | -4% | 0% | -25% | -2% | 21% | -10
COc1ccc(CCNC(=O)NCc2noc3ccc(C)cc23)c(OC)c1 | -9% | nt | nt | nt | ? | nt
CCOC(=O)C1CCN(c2ncnc3c2[nH]c2cccc(OC)c23)CC1 | ? | 26% | -11% | ? | 26µM* | ?
COc1ccccc1N(C(=O)c1snc(C(N)=O)c1N)C(C(=O)NC1CCCC1)c1ccco1 (stereo unspecified) | ? | 40% | 6% | 0% | -17% | -8
CCOC(=O)c1c(C)[nH]c(N=Nc2ccc(C)cc2)c1C | ? | ? | ? | ? | -26% | -15
CN(C(=O)c1cccc(NC(=O)Cc2ccc(NC(=O)C3CCCN(C(=O)C4CCCC4)C3)cc2)c1)C1CC1 (stereo unspecified) | -27% | nt | nt | nt | ? | 0
O=C(Nc1cccc(S(=O)(=O)N2CCCC2)c1)c1ccc2ccccc2n1 | 21µM* | 43% | 9% | 21µM* | 23µM* | ?
Cc1ccc(OCCNCc2ccccc2)c(C)c1 | ? | -9% | 7% | -10% | ? | -7
CC(=O)c1cccc(NC(=O)C(C)OC(=O)c2ccc(-n3cnnn3)cc2)c1 (stereo unspecified) | ? | nt | nt | -19% | ? | -5
CC(=O)c1cccc(NC(=O)c2cc(S(=O)(=O)N3CCOCC3)cs2)c1 | -11% | -20% | -8% | -16% | -20% | 0
CC(C)NCC(O)Cn1c2c(c3ccccc31)CCc1c-2cnn1-c1ccccc1 (stereo unspecified) | 3.7µM* | ? | ? | ? | 5.8µM* | -16
COCc1cc(C)nc(SCC(=O)Nc2nc(C)cs2)c1C#N | ? | -3% | -8% | ? | 16µM* | -8
COc1cc(O)ccc1C1CC(=O)Nc2c1c(=O)nc(SCc1ccccc1C)n2C (stereo unspecified) | -19% | nt | nt | nt | -13% | nt
O=C(COC(=O)/C=C/c1ccc(OC(F)F)cc1)Nc1cccc(S(=O)(=O)N2CCOCC2)c1 | ? | nt | nt | 1% | 21µM* | -11
C[C@H](CO)N1C[C@H](C)[C@@H](CN(C)C(=O)c2ccccc2)OCc2cnnn2CCCC1=O | 4% | nt | nt | nt | 8% | 15
CN1CCN(NC(=O)c2cn(-c3ccccc3)nc2-c2cccc(Br)c2)CC1 | ? | -30% | -19% | -20% | ? | -136*
S=c1[nH]nc(-c2ccccn2)n1/N=C/c1ccc(Cl)c(Cl)c1 | -17% | 7.1µM* | -23% | -5% | -20% | nt
O=C(NC1CCCCCC1)C(=S)NC1CCCCC1 | 9% | 1% | 6%[10 µM] | ? | 5% | 8
Cc1cc(NC(=O)C(C)SCC(=O)N(C)CC(=O)Nc2ccccc2Br)no1 (stereo unspecified) | -5% | nt | nt | 15% | -9% | 18
CCc1ccc(NC(=O)CSc2cn(CC(=O)N3CCCC3)c3ccccc23)cc1 | 18µM* | nt | nt | nt | ? | nt
COc1ccccc1C(=O)N1[C@@H](C(C)C)COc2cc(Br)ccc2S1(=O)=O | ? | nt | nt | nt | 16µM* | 18
SMILES | TDP1 cell CPT | RORg inh | Gal4-VP16 FLuc | ELG1 DNA repair | TDP1 cell noCPT | IL1B secr inh
Cc1cccc(NC(=O)C2C(c3ccccc3)C2(Cl)Cl)c1 (stereo unspecified) | ? | 24% | 1% | ? | 13µM* | 0
COc1cc(OC)cc(C(=O)NCc2n[nH]c(=S)n2-c2ccccc2)c1 | 0% | 26% | 3% | 9% | -5% | 14
Cn1c(=O)c2[nH]c(COc3ccc(C(C)(C)C)cc3)nc2n(C)c1=O | 8.2µM* | -3% | ? | 5.8µM* | 4.6µM* | 38
Cc1nn(-c2ccccc2)c(C)c1C(=O)OCC(=O)Nc1ccccc1Cl | 2% | nt | nt | nt | -4% | 6
CCOC(=O)c1nn(-c2ccc(C)c(C)c2)c(=O)c2c(N)scc12 | 21µM* | -7% | 0% | 3% | ? | 2
CSCCC(NS(=O)(=O)Cc1ccccc1)C(=O)NNc1ccccc1 (stereo unspecified) | 3% | nt | nt | nt | -12% | -5
CC(=O)Nc1cccc(NC(=O)/C=C/c2ccc(S(=O)(=O)N3CCOCC3)cc2)c1 | ? | nt | nt | ? | -25% | ?
COc1cc(/C=N/n2c(-c3ccc4c(c3)NC(=O)CO4)csc2=Nc2cccc(C)c2)ccc1O | 13µM* | ? | ? | 15µM* | ? | ?
COC(=O)C[C@@H]1C=C[C@@H](NC(=O)C2CCC2)[C@@H](CO)O1 | 14% | nt | nt | nt | 2% | 7
COc1ccc(Cn2c(CO)cnc2SCC(=O)Nc2cc(C)on2)cc1 | 1% | -2% | 1% | 14% | 20% | 10
Fc1ccccc1-c1nc(NCc2ccco2)c2ccccc2n1 | 24% | ? | 12% | ? | -14% | 0
Clc1ccc(C[n+]2cc(-c3ccccc3)n3c2CCC3)cc1Cl | 6.5µM* | 18% | -8% | ? | 3.7µM* | -67*
Cc1ccc(-c2csc3ncnc(Sc4nnnn4C4CC4)c23)cc1 | 10µM* | nt | nt | nt | 11µM* | nt
COc1cn(CC(=O)Nc2c(C)cc(C)cc2C)c(CN2CCCCC2)cc1=O | 14% | nt | nt | nt | -9% | nt
CCOC(=O)COc1ccc(-c2nnn(CC(=O)Nc3ccccc3)n2)cc1 | -7% | nt | nt | nt | -16% | nt
CC(C)N(C(=O)CSc1nn2c(=O)c(C(C)(C)C)nnc2s1)c1ccccc1 | 21µM* | 0% | -17% | 20% | ? | -50*
Cc1nc(NC(=S)Nc2ccccc2)sc1C | ? | 0.89µM* | 5µM* | ? | ? | 0
COc1ccc(-c2c(C)nn3c(-c4ccccc4)cc(-c4ccccc4)nc23)cc1OC | -23% | nt | nt | nt | ? | nt
CC(C)C[C@@H](CC(=O)N[C@@H](CCC(=O)O)CC(=O)O)NC(=O)[C@@H]1CNCC[C@H]1NC(=O)C[C@H](CCCN)NC(=O)C[C@H](Cc1ccccc1)NC(=O)[C@@H]1CNCC[C@H]1N | nt | -12% | 3% | nt | nt | nt
COc1cccc(CNC(=O)CN2CCC(c3nc4ccc(C)cc4[nH]3)CC2)c1 | ? | -1% | -2% | 1% | ? | -61*
COc1ccc2c(c1)NC(c1ccc(N(C)C)cc1)c1cccn1-2 (stereo unspecified) | ? | 13% | -2% | ? | 15µM* | 25
O=C(Nc1ccccc1)N1CC2(CCN(C(=O)c3cnccn3)CC2)C1 | 3% | -2% | -6% | nt | 1% | nt
